These results are taken from PubChem BioAssay (Tox21).

Results filed as inconclusive are left out. Entries that show only a call come without a potency. Activity calls are given as the source filed them. The call rests on the fitted dose curve.
Potency means the concentration at half of the fitted maximal effect.

The nature of this experiment: qHTS assay for small molecule agonists of the p53 signaling pathway (AID 651631). Further: nearly all actives have a fitted effect of over 15% in size. The conditions noted are these: HCT-116 p53RE-bla reporter, beta-lactamase FRET ratio, 16 h; series mostly up to 73.3 µM. The text has this:
U.S. Tox21 Program National Center for Advancing Translational Sciences [NCATS] NIH Chemical Genomics Center [NCGC] U.S. Environmental Protection Agency [EPA] National Institutes of Environmental Health Sciences [NIEHS] National Toxicology Program [NTP] U.S. Food and Drug Administration [FDA] Tox21 Assay Overview: p53, a tumor suppressor protein, is activated following cellular insult, including DNA damage and other cellular stresses. The activation of p53 regulates cell fate by inducing DNA repair, cell cycle arrest, apoptosis, or cellular senescence. The activation of p53, therefore, is a good indicator of DNA damage and other cellular stresses. The CellSensor p53RE-bla HCT-116 cell line (Invitrogen) contains a stably integrated beta-lactamase reporter gene under control of the p53 response elements. The activation of the reporter gene under culture conditions can be detected by fluorescence intensity. This cell line was used to screen the Tox21 compound library in a 1536-well plate format and to identify agonists that activate the p53 signaling pathway.
Tox21 Assay Protocol Summary: The p53RE-bla cells were dispensed at 4,000 cells/5 ul/well in 1536-well black wall/clear bottom plates using a Multidrop dispenser. After the assay plates were incubated at a 37 C/5% CO2 incubator for 5 hours, 23 nL of compounds dissolved in DMSO, positive controls or DMSO only was transferred to the assay plate by a pin tool. The plates were incubated at 37 C for 16 hours. After 1 uL of LiveBLAzerTM B/G FRET substrate was added using a Flying Reagent Dispenser, the plates were incubated at room temperature for 2 hours, and fluorescence intensity was measured by an Envision plate reader.
Background: Quantitative high-throughput screening tests each substance at several concentrations.
As to `CCCCCCC1CCOC1=O` (stereo not given), the Potency result is “inactive”. `O=C/C=C/c1ccco1`: the Potency entry is “inactive”. Take `ClCOCCl`: the Potency result is “inactive”. Regarding `N#CC(Br)(Br)C(N)=O`, the Potency result was “inactive”.

In the case of `COC(=O)[C@@H](N)CCCN/C(N)=N/[N+](=O)[O-]`, the Potency result is “inactive”.

Consider `CC(=O)CN(CC(C)=O)N=O`, for which the Potency entry was “inactive”. On to `CC(C)(C)C(=O)C(Cl)Cl`, for which the Potency entry is “inactive”.

On to `CCC(C(N)=O)N1CCCC1=O` (stereo not given), for which the Potency entry was “inactive”. With `CC(C)c1ccc(O)cc1`, the Potency entry was “inactive”. As for `CCOC(=O)c1ncn2c1CN(C)C(=O)c1c(I)cccc1-2`, the Potency result was “inactive”.

As for `CCCCS(=O)(=O)Cl`, the Potency result is “inactive”. For the compound `CCCCOC(C)=O`, the Potency result is “inactive”.

`CC(Cl)(Cl)Cl`: the Potency entry is “inactive”. As to `CNC(=O)NC(O)C(Cl)(Cl)Cl` (stereo not given), the Potency entry was “inactive”.

With `Brc1c(Br)c(Br)c(Br)c(Br)c1Br`, the activation was -6.36% [at 8.3 µM] (inactive). Consider `BrCc1ccc(Br)cc1`, for which the Potency entry was “inactive”. As to `COC(=O)c1ccccc1CS(=O)(=O)NC(=O)Nc1nc(OC)cc(OC)n1`, the Potency entry is “inactive”. On to `CCOc1cc(OP(=S)(OC)OC)nc(CC)n1`, for which the Potency entry was “inactive”. As to `c1ccc2c(c1)CCNC2`, the Potency entry was “inactive”. As to `Cn1c(CCCC(=O)O)nc2cc(N(CCCl)CCCl)ccc21`, the Potency is 26.6 µM (active). Regarding `S=C=S`, the Potency entry was “inactive”. As for `CC1NCCOC1c1ccccc1` (stereo not given), the Potency entry is “inactive”.

For `COc1cc(CC(C)N)cc(OC)c1OC` (stereo not given), the Potency entry is “inactive”.

In the case of `NC1(c2ccccc2)CCCCC1`, the Potency entry was “inactive”. Turning to `CCNP(=S)(OC)O/C(C)=C/C(=O)OC(C)C` (stereo not given), the Potency entry was “inactive”. Take `O=CCCl`: the Potency entry was “inactive”.

Consider `C=C(Cl)CSC(=S)N(CC)CC`, for which the Potency result is “inactive”. As to `CC(C)C(C)(N)C#N` (stereo not given), the Potency entry was “inactive”.

With `[O-][Br+2]([O-])O`, the Potency result is “inactive”. `NC(=O)CS(=O)C(c1ccccc1)c1ccccc1` (stereo not given): the Potency result was “inactive”. Turning to `CC1N=C(N)OC1c1ccccc1` (stereo not given), the Potency result was “inactive”.

Take `CCOC(=O)N(C)N=O`: the Potency entry was “inactive”.

On to `CCCCCCC(=O)CCCCCC/C=C/C[C@@H](O)[C@H](O)[C@@](N)(CO)C(=O)O`, for which the Potency entry was “inactive”. Take `OP(O)c1ccccc1`: the Potency result was “inactive”.

Consider `O=C(Cl)C(Cl)Cl`, for which the Potency entry is “inactive”. Turning to `C[N+]1(C)CCCCC1`, the Potency result is “inactive”. On to `CC(C)(O)C(Cl)(Cl)Cl`, for which the Potency entry was “inactive”. For `O=C(O)CBr`, the Potency entry was “inactive”. Take `CCN(CCO)CCO`: the Potency entry is “inactive”. Consider `CC(Cc1ccccc1)NCCn1cnc2c1c(=O)n(C)c(=O)n2C` (stereo not given), for which the Potency result is “inactive”.
